# How the values were obtained:
# Assay in all cases: DAPPL (digital affinity profiling via proximity ligation, sequencing); 10 mM Tris-HCl pH 7.5, 50 mM NaCl, 1 mM DTT, 4% glycerol, room temperature, 30 min; GST-TFs on glutathione beads, 16-mer random dsDNA library, 0.1% formaldehyde crosslink after washing; high values mean tight binding
# FEV = target: T1, FEV (Homo sapiens, UniProt Q99581 1-238); details: protein: recombinant; tags: N-terminal GST; dsDNA, one strand shown
# T1 sequence: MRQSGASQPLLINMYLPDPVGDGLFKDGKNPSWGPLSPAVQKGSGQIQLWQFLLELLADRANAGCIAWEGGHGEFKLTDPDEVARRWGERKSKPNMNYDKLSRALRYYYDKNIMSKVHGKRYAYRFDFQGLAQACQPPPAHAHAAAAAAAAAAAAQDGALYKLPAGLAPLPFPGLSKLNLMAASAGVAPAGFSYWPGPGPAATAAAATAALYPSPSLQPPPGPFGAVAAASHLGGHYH
# Summary of the method: (§1)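 Binding signal is defined as a hexamer's read frequency for one factor over its frequency for the tag-only sample. To obtain reads, GST-fused human transcription factors were expressed in yeast, captured on glutathione beads, barcoded with DNA and pooled with that sample. Pools met 200 nmole of a 16-mer random double-stranded DNA library in Tris/NaCl/DTT/glycerol buffer for 30 min at room temperature before washing, 0.1% formaldehyde crosslinking, proximity ligation (BsaI/T4 ligase, 1 h, 37 °C), PCR and Illumina NextSeq500 sequencing.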
# ETV5 = ETV5 (Homo sapiens, UniProt P41161 1-510); details: protein: recombinant; tags: N-terminal GST; dsDNA, one strand shown
# ETV5, sequence (P41161 whole entry): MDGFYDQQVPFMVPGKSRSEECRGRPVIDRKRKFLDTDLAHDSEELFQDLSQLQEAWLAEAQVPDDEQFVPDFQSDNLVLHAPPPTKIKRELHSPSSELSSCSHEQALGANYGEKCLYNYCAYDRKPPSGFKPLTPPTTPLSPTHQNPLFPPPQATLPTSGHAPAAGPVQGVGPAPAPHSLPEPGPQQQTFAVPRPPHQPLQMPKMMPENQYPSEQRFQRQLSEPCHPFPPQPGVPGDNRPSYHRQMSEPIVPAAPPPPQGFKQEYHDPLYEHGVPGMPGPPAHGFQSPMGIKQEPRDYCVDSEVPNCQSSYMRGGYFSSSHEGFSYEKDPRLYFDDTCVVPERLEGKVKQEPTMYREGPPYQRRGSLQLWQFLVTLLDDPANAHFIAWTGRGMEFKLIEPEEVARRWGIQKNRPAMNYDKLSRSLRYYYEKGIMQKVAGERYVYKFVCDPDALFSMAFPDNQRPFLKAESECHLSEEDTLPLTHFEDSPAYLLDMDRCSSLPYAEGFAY
# Summary of the method: as §1
# HSF1 = HSF1 (Homo sapiens, UniProt Q00613 1-529); details: protein: recombinant; tags: N-terminal GST; chain copies: 3; dsDNA, one strand shown
# HSF1, sequence (Q00613 whole entry): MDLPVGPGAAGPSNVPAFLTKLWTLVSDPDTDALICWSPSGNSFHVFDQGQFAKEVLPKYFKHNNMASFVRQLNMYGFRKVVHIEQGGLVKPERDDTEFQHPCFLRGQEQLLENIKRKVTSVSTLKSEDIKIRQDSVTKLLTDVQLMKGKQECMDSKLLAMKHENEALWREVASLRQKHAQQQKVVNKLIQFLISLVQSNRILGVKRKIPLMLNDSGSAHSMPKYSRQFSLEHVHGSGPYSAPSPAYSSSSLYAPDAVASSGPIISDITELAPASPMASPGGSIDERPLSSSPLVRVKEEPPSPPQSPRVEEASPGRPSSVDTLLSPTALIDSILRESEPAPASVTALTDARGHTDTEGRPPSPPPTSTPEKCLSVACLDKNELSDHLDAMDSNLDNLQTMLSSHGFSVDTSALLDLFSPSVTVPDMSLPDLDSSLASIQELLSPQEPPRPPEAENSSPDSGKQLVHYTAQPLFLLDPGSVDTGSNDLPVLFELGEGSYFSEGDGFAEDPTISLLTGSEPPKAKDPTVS
# Summary of the method: as §1
# SPIC = target: T2, SPIC (Homo sapiens, UniProt Q8N5J4 1-248); details: protein: recombinant; tags: N-terminal GST; dsDNA, one strand shown
# T2 sequence: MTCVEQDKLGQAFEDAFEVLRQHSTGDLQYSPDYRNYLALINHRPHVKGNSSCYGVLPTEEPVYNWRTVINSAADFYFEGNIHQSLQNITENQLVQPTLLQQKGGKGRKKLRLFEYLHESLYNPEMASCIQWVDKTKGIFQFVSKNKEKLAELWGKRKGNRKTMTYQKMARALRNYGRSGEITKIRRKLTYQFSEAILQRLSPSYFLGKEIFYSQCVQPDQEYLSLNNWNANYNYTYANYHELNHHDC
# Summary of the method: as §1
# ELF4 = ELF4 (Homo sapiens, UniProt Q99607 1-663); details: protein: recombinant; tags: N-terminal GST; dsDNA, one strand shown
# ELF4, sequence (Q99607 whole entry): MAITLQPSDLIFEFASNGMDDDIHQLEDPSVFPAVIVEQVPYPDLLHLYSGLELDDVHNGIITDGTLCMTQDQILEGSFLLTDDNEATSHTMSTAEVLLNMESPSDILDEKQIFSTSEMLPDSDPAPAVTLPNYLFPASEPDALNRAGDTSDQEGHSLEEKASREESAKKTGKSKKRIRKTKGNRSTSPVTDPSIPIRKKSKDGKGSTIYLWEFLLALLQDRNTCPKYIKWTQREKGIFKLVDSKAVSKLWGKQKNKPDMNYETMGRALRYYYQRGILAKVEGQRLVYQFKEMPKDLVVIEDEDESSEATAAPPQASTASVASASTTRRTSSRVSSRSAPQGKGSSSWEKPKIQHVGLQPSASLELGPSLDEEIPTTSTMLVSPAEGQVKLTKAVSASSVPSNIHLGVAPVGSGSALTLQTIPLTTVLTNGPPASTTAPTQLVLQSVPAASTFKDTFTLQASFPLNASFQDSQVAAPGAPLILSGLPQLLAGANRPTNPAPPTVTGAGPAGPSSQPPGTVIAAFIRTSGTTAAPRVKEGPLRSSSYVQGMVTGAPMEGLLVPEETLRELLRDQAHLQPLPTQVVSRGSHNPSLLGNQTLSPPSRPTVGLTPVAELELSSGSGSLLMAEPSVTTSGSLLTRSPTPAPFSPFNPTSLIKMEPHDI
# Summary of the method: as §1
# ELK4 = target: T3, ELK4 (Homo sapiens, UniProt P28324-2 1-405); details: protein: recombinant; tags: N-terminal GST; dsDNA, one strand shown
# T3 sequence: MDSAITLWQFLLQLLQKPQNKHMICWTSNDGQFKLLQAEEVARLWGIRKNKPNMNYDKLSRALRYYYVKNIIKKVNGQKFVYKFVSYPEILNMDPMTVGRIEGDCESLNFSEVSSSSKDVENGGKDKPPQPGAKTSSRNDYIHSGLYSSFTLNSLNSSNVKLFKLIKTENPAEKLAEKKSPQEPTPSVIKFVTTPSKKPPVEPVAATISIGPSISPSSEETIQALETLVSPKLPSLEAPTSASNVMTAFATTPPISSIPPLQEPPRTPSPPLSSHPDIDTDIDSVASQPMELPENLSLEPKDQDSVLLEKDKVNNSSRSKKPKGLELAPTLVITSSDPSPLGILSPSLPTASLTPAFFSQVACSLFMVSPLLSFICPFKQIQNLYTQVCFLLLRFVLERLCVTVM
# Summary of the method: as §1
# ETV2 = target: T4, ETV2 (Homo sapiens, UniProt O00321 1-342); details: protein: recombinant; tags: N-terminal GST; dsDNA, one strand shown
# T4 sequence: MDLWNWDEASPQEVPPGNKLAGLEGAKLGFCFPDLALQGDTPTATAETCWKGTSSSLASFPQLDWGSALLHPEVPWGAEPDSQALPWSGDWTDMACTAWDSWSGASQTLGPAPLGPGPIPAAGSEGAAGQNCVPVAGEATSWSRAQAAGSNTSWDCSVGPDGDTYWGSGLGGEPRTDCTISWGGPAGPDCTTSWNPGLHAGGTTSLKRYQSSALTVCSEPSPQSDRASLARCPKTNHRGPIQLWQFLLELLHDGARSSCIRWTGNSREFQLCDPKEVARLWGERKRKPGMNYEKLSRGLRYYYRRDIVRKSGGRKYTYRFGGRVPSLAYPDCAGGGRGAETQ
# Summary of the method: as §1
# ELF3 = target: T5, ELF3 (Homo sapiens, UniProt P78545 1-371); details: protein: recombinant; tags: N-terminal GST; dsDNA, one strand shown
# T5 sequence: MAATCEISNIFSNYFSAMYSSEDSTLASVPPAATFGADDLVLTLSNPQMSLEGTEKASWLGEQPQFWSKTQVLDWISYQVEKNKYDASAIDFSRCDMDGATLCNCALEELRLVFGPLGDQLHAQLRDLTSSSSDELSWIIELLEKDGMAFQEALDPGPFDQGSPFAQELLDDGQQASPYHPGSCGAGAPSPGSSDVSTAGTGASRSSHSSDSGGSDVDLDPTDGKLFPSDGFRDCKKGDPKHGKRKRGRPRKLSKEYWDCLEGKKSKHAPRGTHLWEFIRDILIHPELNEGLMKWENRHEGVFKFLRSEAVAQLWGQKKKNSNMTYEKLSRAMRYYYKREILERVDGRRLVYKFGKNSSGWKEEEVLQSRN
# Summary of the method: as §1
# CRX = CRX (Homo sapiens, UniProt O43186 1-299); details: protein: recombinant; tags: N-terminal GST; dsDNA, one strand shown
# CRX, sequence (O43186 whole entry): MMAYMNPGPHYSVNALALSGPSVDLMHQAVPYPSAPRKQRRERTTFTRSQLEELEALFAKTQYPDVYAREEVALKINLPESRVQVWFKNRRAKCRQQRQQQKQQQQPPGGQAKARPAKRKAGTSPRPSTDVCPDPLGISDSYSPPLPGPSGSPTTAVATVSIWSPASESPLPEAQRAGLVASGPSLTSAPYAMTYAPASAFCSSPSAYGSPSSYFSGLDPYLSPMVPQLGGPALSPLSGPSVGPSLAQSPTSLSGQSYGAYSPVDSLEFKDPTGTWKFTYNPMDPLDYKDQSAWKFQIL
# Summary of the method: as §1
# ETV1 = ETV1 (Homo sapiens, UniProt P50549 1-477); details: protein: recombinant; tags: N-terminal GST; dsDNA, one strand shown
# ETV1, sequence (P50549 whole entry): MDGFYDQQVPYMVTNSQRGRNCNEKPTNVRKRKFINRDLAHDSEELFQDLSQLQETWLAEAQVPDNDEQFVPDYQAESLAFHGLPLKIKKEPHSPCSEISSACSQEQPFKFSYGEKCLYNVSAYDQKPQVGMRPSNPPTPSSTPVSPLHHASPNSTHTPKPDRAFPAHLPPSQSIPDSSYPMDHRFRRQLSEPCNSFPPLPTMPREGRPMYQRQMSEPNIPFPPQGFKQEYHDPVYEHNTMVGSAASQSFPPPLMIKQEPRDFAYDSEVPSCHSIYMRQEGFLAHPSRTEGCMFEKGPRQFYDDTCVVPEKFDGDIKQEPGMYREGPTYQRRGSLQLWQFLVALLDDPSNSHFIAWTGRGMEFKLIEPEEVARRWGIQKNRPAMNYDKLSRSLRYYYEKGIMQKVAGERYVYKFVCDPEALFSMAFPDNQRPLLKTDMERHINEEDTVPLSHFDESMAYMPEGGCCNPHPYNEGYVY
# Summary of the method: as §1
sequence,measurement,setting,value
CTCTTG,binding signal,FEV,"1.34 fold enrichment (6-mer frequency, TF over GST control)"
same,binding signal,ETV5,"1.41 fold enrichment (6-mer frequency, TF over GST control)"
same,binding signal,HSF1,"1.24 fold enrichment (6-mer frequency, TF over GST control)"
same,binding signal,SPIC,"1.35 fold enrichment (6-mer frequency, TF over GST control)"
same,binding signal,ELF4,"1.42 fold enrichment (6-mer frequency, TF over GST control)"
same,binding signal,ELK4,"1.52 fold enrichment (6-mer frequency, TF over GST control)"
same,binding signal,ETV2,"1.36 fold enrichment (6-mer frequency, TF over GST control)"
same,binding signal,ELF3,"1.22 fold enrichment (6-mer frequency, TF over GST control)"
same,binding signal,CRX,"1.21 fold enrichment (6-mer frequency, TF over GST control)"
same,binding signal,ETV1,"1.41 fold enrichment (6-mer frequency, TF over GST control)"

# — PMC7862700, “An all-to-all approach to the identification of sequence-specific readers for epigenetic DNA modifications on cytosine”
